Reference: PubChem BioAssay (Tox21)
Values without a mark were called inactive. Results filed as inconclusive are left out. A call without a number means that no potency is given here. Calls of active or inactive are those of the source. Unless noted, calls come from the whole dose curve; as a rule, active = well fitted curve in the direction sought with a large enough effect in the repeat runs; inconclusive = weak or mixed curves; inactive = no such curve, though single readings can be large; an effect the other way counts as inactive or inconclusive.

Experiments:
[1] = qHTS assay to test for compound auto fluorescence at 535 nm (green) in HEK293 cells (AID 720680)
[2] = qHTS assay to test for compound auto fluorescence at 460 nm (blue) in HEK293 cell free culture (AID 720681)
In short: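 Test compounds were pinned into cell-free culture medium (DMEM with 10% FBS) and fluorescence was read directly at Ex/Em 405/460 nm. Signals were expressed as fluorescence equivalents of triamterene, with DMSO vehicle as control.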

[3] = qHTS assay to test for compound auto fluorescence at 535 nm (green) in HEK293 cell free culture (AID 720682)
In short: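 Measurement is a direct plate read of green fluorescence (485 nm in, 535 nm out) after compound addition to serum-supplemented DMEM lacking cells, with fluorescein used to express intensities.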

[4] = qHTS assay to test for compound auto fluorescence at 590 nm (red) in HEK293 cell free culture (AID 720683)
In short: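 Tox21 10K library compounds were pinned into cell-free DMEM with 10% FBS and fluorescence was read at excitation 540 nm. Activity is expressed as Rose Bengal sodium equivalency.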

[5] = qHTS assay to test for compound auto fluorescence at 590 nm (red) in HepG2 cell free culture (AID 720684)
In short: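 Ex 540 / Em 590 nm read of compound in cell-free MEM (10% FBS). Rose Bengal sodium reference.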

[6] = qHTS assay to test for compound auto fluorescence at 460 nm (blue) in HepG2 cell free culture (AID 720685)
In short: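 Cell-free plates of MEM plus 10% FBS received 23 nL compound or DMSO vehicle; blue-channel (405/460 nm) intensity scored against triamterene as reference fluorophore.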

[7] = qHTS assay to test for compound auto fluorescence at 535 nm (green) in HepG2 cell free culture (AID 720686)
[8] = qHTS assay to test for compound auto fluorescence at 460 nm (blue) in HepG2 cells (AID 720687)
In short: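 Cells (2,000/well in MEM with 10% FBS) attached overnight at 37 C, then were exposed to compound or DMSO for 1 hr at 37 C, 5% CO2. Fluorescence read at Ex/Em 405/460 nm, expressed as triamterene-equivalent signal.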

[9] = molecular target: Glucocorticoid receptor (Homo sapiens) (UniProt P04150); assay: qHTS assay to identify small molecule agonists of the glucocorticoid receptor (GR) signaling pathway (AID 720691; active = well fitted activation curve with a large enough effect in the signal ratio in the repeat runs, not every such curve was filed as active; the % refers to the signal ratio)
Glucocorticoid receptor (Homo sapiens), sequence (P04150 whole entry, looked up): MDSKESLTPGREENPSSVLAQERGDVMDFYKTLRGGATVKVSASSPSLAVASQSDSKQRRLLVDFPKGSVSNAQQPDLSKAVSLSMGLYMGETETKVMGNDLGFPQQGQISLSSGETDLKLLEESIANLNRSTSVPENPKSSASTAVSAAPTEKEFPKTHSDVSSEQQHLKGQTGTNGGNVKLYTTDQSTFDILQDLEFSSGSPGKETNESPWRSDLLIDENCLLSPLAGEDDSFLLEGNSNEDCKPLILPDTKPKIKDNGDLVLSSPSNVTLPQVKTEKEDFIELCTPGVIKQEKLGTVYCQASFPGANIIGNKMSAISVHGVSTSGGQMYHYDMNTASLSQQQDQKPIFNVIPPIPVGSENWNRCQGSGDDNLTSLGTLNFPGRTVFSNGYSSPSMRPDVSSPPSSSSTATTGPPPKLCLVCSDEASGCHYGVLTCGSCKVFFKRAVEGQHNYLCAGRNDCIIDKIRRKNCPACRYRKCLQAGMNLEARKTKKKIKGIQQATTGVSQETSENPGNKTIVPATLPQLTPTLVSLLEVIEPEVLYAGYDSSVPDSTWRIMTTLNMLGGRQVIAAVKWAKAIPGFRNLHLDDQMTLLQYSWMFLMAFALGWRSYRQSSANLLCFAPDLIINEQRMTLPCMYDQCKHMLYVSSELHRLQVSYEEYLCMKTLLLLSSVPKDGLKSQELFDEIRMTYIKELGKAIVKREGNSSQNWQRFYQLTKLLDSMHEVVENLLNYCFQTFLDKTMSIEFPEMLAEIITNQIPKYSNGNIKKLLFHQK
In short: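 Compounds in DMSO, alongside positive controls, were added to GR-bla HeLa reporter cells and incubated 18 h at 37 C; GRE-driven beta-lactamase was detected by fluorescence after 2 h with FRET substrate at room temperature.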

[10] = qHTS assay to identify small molecule antagonists of the glucocorticoid receptor (GR) signaling pathway - cell viability counter screen (AID 720693); note: nearly all actives have a fitted effect of over 55% in size
[11] = qHTS assay for identifying genotoxic compounds that show differential cytotoxicity against isogenic chicken DT40 cell lines with known DNA damage response pathways - wild type cell line (AID 743012); note: nearly all actives have a fitted effect of over 60% in size; note: potency is the fitted concentration of half-maximal effect
In short: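 Viability of DNA repair-proficient chicken DT40 cells was assessed by CellTiter-Glo luminescence following 40 h compound exposure at 37 C/5% CO2.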

[12] = qHTS assay for identifying genotoxic compounds that show differential cytotoxicity against isogenic chicken DT40 cell lines with known DNA damage response pathways - Rev3 mutant cell line (AID 743014); note: nearly all actives have a fitted effect of over 55% in size; note: potency is the fitted concentration of half-maximal effect
[13] = qHTS assay for identifying genotoxic compounds that show differential cytotoxicity against isogenic chicken DT40 cell lines with known DNA damage response pathways - Rad54/Ku70 mutant cell line (AID 743015); note: nearly all actives have a fitted effect of over 60% in size; note: potency is the fitted concentration of half-maximal effect
[14] = qHTS assay to identify small molecule antagonists of the androgen receptor (AR) signaling pathway - cell viability counter screen (AID 743033; note: nearly all actives have a fitted effect of over 45% in size)
[15] = qHTS assay to identify small molecule antagonists of the androgen receptor (AR) signaling pathway using the MDA cell line - cell viability counter screen (AID 743041; note: nearly all actives have a fitted effect of over 45% in size)
In short: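 In this qHTS counter assay, fluorescence intensity after CellTiter-Fluor addition indicated viability of MDA-kb2 AR-luc cells given compounds and R1881 for 16 h at 37C.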

[16] = molecular target: Glucocorticoid receptor (Homo sapiens) (UniProt P04150); assay: qHTS assay to identify small molecule antagonists of the glucocorticoid receptor (GR) signaling pathway (AID 720692; active = well fitted inhibition curve with a large enough effect in the signal ratio in the repeat runs, not every such curve was filed as active; the % refers to the signal ratio)
In short: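 In a 1536-well cell format, compounds were added 4 h after seeding GR-bla HeLa cells, together with dexamethasone at 5 nM final; reporter activity was measured by FRET-substrate fluorescence following 18 h at 37 C.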

C=CC1CO1 (stereo unspecified)
outcome [1]: inactive
outcome [2]: inactive
outcome [3]: inactive
outcome [4]: inactive
outcome [5]: inactive
outcome [6]: inactive
outcome [7]: inactive
outcome [8]: inactive
Potency [9]: inactive
outcome [10]: inactive
Potency [11]: inactive
Potency [12]: inactive
Potency [13]: inactive
outcome [14]: inactive
Potency [15]: inactive

OCC(CBr)(CBr)CBr
outcome [1]: inactive
outcome [2]: inactive
outcome [3]: inactive
outcome [4]: inactive
outcome [5]: inactive
outcome [6]: inactive
outcome [7]: inactive
outcome [8]: inactive
Potency [9]: inactive
outcome [10]: inactive
Potency [11]: inactive
Potency [12]: inactive
Potency [15]: inactive

CN1CCN(C2=Nc3ccccc3Oc3ccc(Cl)cc32)CC1
fluorescence, % of fluorescein [1]: 0.0654% [at 18.6 µM]
fluorescence, % of fluorescent control [2]: 0.0139% [at 18.6 µM]
activity change [3]: -0.0046% [at 18.6 µM]
fluorescence, % of fluorescent control [4]: 0.0885% [at 18.6 µM]
fluorescence, % of Rose Bengal [5]: -0.256% [at 18.6 µM]
fluorescence, % of fluorescent control [6]: -0.0109% [at 18.6 µM]
fluorescence, % of fluorescein control [7]: 0.0479% [at 18.6 µM]
fluorescence, % of fluorescent control [8]: 0.0039% [at 18.6 µM]
Potency [9]: inactive
outcome [10]: inactive
Potency [11]: 12700 nM (active)
Potency [15]: inactive

CC(C)=CCC[C@](C)(O)[C@@H]1CC=C(C)CC1
outcome [1]: inactive
outcome [2]: inactive
outcome [3]: inactive
outcome [4]: inactive
outcome [5]: inactive
outcome [6]: inactive
outcome [7]: inactive
outcome [8]: inactive
Potency [9]: inactive
outcome [10]: inactive
Potency [12]: inactive
Potency [13]: inactive
Potency [15]: inactive

ClC(Cl)Cl
outcome [1]: inactive
outcome [2]: inactive
outcome [3]: inactive
outcome [4]: inactive
outcome [5]: inactive
outcome [6]: inactive
outcome [7]: inactive
outcome [8]: inactive
Potency [9]: inactive
Potency [16]: inactive
outcome [10]: inactive
Potency [12]: inactive
Potency [13]: inactive
outcome [14]: inactive
Potency [15]: inactive

O=c1[nH]c(=O)n([C@H]2C[C@H](O)[C@@H](CO)O2)cc1C(F)(F)F
outcome [1]: inactive
outcome [2]: inactive
outcome [3]: inactive
outcome [4]: inactive
outcome [5]: inactive
outcome [6]: inactive
outcome [7]: inactive
outcome [8]: inactive
Potency [9]: inactive
outcome [10]: inactive
Potency [11]: 944 nM (active)
Potency [12]: 133 nM (active)
Potency [13]: 188 nM (active)
outcome [14]: inactive

Oc1ccccc1C=NCc1ccccc1
outcome [1]: inactive
outcome [2]: inactive
outcome [3]: inactive
outcome [4]: inactive
outcome [5]: inactive
outcome [6]: inactive
outcome [7]: inactive
outcome [8]: inactive
Potency [9]: inactive
Potency [16]: inactive
outcome [10]: inactive
Potency [12]: inactive
outcome [14]: inactive
Potency [15]: inactive

CCCCNCCCC
outcome [1]: inactive
outcome [2]: inactive
outcome [3]: inactive
outcome [4]: inactive
outcome [5]: inactive
outcome [6]: inactive
outcome [7]: inactive
outcome [8]: inactive
Potency [9]: inactive
Potency [16]: inactive
outcome [10]: inactive
Potency [12]: inactive
Potency [13]: inactive
outcome [14]: inactive
Potency [15]: inactive

CC(C)(C)C1CCCCC1=O (stereo unspecified)
outcome [1]: inactive
outcome [2]: inactive
outcome [3]: inactive
outcome [4]: inactive
outcome [5]: inactive
outcome [6]: inactive
outcome [7]: inactive
outcome [8]: inactive
Potency [9]: inactive
outcome [10]: inactive
Potency [11]: inactive
Potency [12]: inactive
Potency [13]: inactive
outcome [14]: inactive
Potency [15]: inactive
